{"source": "paper PMC6602471", "note": "Whole data set: some 1,300 sequences, median “log fluorescence intensity” near 8.3, cut for the highest 2% near 12. The sample holds the highest values, similar sequences and a random draw of the others, so the mix is not that of the screen."}
{"target": "T1, ETS1 (Homo sapiens, UniProt P14921 1-441)", "T1 sequence": "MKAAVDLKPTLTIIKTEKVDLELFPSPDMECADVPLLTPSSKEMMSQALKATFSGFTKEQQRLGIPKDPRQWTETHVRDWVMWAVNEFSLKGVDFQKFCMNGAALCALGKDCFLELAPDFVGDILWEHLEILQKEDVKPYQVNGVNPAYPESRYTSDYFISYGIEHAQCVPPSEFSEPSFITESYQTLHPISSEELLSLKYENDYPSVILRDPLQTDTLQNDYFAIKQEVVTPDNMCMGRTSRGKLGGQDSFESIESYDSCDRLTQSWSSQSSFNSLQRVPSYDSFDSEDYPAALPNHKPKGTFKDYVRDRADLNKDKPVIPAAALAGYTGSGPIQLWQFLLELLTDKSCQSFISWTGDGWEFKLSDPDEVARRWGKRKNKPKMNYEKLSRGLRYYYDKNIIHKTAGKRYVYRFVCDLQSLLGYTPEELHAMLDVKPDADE", "assay": "custom PBM; custom protein-binding microarray; buffer, salt, pH and temperature not stated; high values mean tight binding", "conditions": "dsDNA, one strand shown"}
{"sequence": "CGGAAGAGTCGTAAACGTCGGATATCCGGTTCTTCTGTCTTGATTCGCTTGACGCTGCTG", "binding signal": "11.8 log fluorescence intensity"}
{"sequence": "TCCGGCTACCAGCTCCACCCACTTCAAGCCTTGTAGGTCTTGATTCGCTTGACGCTGCTG", "binding signal": "8.4 log fluorescence intensity"}
{"sequence": "GGAAAAAGGCCCAGGGTAACACCGGAAGTGGGCTTCGTCTTGATTCGCTTGACGCTGCTG", "binding signal": "12.1 log fluorescence intensity"}
{"sequence": "GCTGCTGCGGTGTATACCCCACCGGATGTGACCCCGGTCTTGATTCGCTTGACGCTGCTG", "binding signal": "10.1 log fluorescence intensity"}
{"sequence": "TAAAGGGAAGACGATTGTGGTAGTTCCGGGTATTAAGTCTTGATTCGCTTGACGCTGCTG", "binding signal": "8.5 log fluorescence intensity"}
{"sequence": "TACTGACATATATATGCGAATGCACATGAATAGACCGTCTTGATTCGCTTGACGCTGCTG", "binding signal": "8.43 log fluorescence intensity"}
{"sequence": "GGGAAGTGTCGTAAACGTCGGATATCCGGTTCTTCTGTCTTGATTCGCTTGACGCTGCTG", "binding signal": "11.9 log fluorescence intensity"}
{"sequence": "TAAAGGGAAGACGGTTGTGGTAGTTCCGGGTAGTAAGTCTTGATTCGCTTGACGCTGCTG", "binding signal": "8.59 log fluorescence intensity"}
{"sequence": "GAAAAAAGGCCCAGGGTAACACCGGAAGTGGGCTTAGTCTTGATTCGCTTGACGCTGCTG", "binding signal": "12.1 log fluorescence intensity"}
{"sequence": "CGGAAGTGTCGTAAACGTCGGATATCGGGTTCTTCTGTCTTGATTCGCTTGACGCTGCTG", "binding signal": "8.65 log fluorescence intensity"}
{"sequence": "AGGAAGTGTCGTAAACGTCGGATATCCGGTTCTTCTGTCTTGATTCGCTTGACGCTGCTG", "binding signal": "12 log fluorescence intensity"}
{"sequence": "GCTGCTGCGGTGCATACCCCACCGGATGTGACCCCTGTCTTGATTCGCTTGACGCTGCTG", "binding signal": "10.1 log fluorescence intensity"}
{"sequence": "GCTGCTGCGGTGCATACCCCACCGGACGTGACCCCGGTCTTGATTCGCTTGACGCTGCTG", "binding signal": "8.55 log fluorescence intensity"}
{"sequence": "GCTGCTGCGGTGCATACCCCACCGGATGTGACCCGGGTCTTGATTCGCTTGACGCTGCTG", "binding signal": "10.2 log fluorescence intensity"}
{"sequence": "TAAAGGGAAGAAGGTTGTGGTAGTTCCGGGTATTAAGTCTTGATTCGCTTGACGCTGCTG", "binding signal": "8.45 log fluorescence intensity"}
{"sequence": "GCGGCTGCGGTGCATACCCCACCGGATGTGACCCCGGTCTTGATTCGCTTGACGCTGCTG", "binding signal": "10 log fluorescence intensity"}
{"sequence": "GGAAAAAGGCCCAGGGTAACACCGGAAGTGGGCTTTGTCTTGATTCGCTTGACGCTGCTG", "binding signal": "12.1 log fluorescence intensity"}
{"sequence": "CGGAAGTGTCGTAAACGTCGGATTTCCGGTTCTTCTGTCTTGATTCGCTTGACGCTGCTG", "binding signal": "12.5 log fluorescence intensity"}
{"sequence": "GGAAAAAGGCCCAGGGTAAGACCGGAAGTGGGCTTAGTCTTGATTCGCTTGACGCTGCTG", "binding signal": "12 log fluorescence intensity"}
{"sequence": "GGAAAAAGGCCCAGGGTAACACCGGAAGTGGGCTGAGTCTTGATTCGCTTGACGCTGCTG", "binding signal": "11.9 log fluorescence intensity"}
{"sequence": "GCTGCTGCGGTGCATACCTCACCGGATGTGACCCCGGTCTTGATTCGCTTGACGCTGCTG", "binding signal": "9.97 log fluorescence intensity"}
{"sequence": "CAGCATAGGACTTCTTCCCTGAAGCAATTGATAACGGTCTTGATTCGCTTGACGCTGCTG", "binding signal": "8.34 log fluorescence intensity"}
{"sequence": "CACAATTTTTATAGTAATGTAGCACGCGTAACTCCTGTCTTGATTCGCTTGACGCTGCTG", "binding signal": "8.41 log fluorescence intensity"}
{"sequence": "TAAAGGGAAGACCGTTGTGGTAGTTCCGGGTATTAAGTCTTGATTCGCTTGACGCTGCTG", "binding signal": "8.5 log fluorescence intensity"}
{"sequence": "CAGCATAGGACTTCTTCACTGAAGCAATTGATAACCGTCTTGATTCGCTTGACGCTGCTG", "binding signal": "8.32 log fluorescence intensity"}
{"sequence": "TGTCGGGTAAGGGAATGTAGATGACGTGAATGAAAAGTCTTGATTCGCTTGACGCTGCTG", "binding signal": "8.36 log fluorescence intensity"}
{"sequence": "GGAAAAAGGCCCAGGGAAACACCGGAAGTGGGCTTAGTCTTGATTCGCTTGACGCTGCTG", "binding signal": "12.3 log fluorescence intensity"}
{"sequence": "GGAAAAAGGCCCATGGTAACACCGGAAGTGGGCTTAGTCTTGATTCGCTTGACGCTGCTG", "binding signal": "11.9 log fluorescence intensity"}
{"sequence": "CACAATTTTTACAGTAATGTAGCACGCGTAAATCCTGTCTTGATTCGCTTGACGCTGCTG", "binding signal": "8.32 log fluorescence intensity"}
{"sequence": "GGAAAAAGGCCCAGGGTAACACCGGAAGTGGGCTTAGTCTTGATTCGCTTGACGCTGCTG", "binding signal": "12 log fluorescence intensity"}
{"sequence": "CGGAAGTGTCGTAAACGTCGGATATCCGGTCCTTCTGTCTTGATTCGCTTGACGCTGCTG", "binding signal": "12.1 log fluorescence intensity"}
{"sequence": "CGGAAGTGTCGTAAACGTCGGATATCCAGTTCTTCTGTCTTGATTCGCTTGACGCTGCTG", "binding signal": "8.64 log fluorescence intensity"}
{"sequence": "GATTAATCTCTGCCCTTATTCGCACGTGCCATAACAGTCTTGATTCGCTTGACGCTGCTG", "binding signal": "8.31 log fluorescence intensity"}
{"sequence": "CGGAAGTGTCGTAAACGTCGGATATCCCGTTCTTCTGTCTTGATTCGCTTGACGCTGCTG", "binding signal": "8.7 log fluorescence intensity"}
{"sequence": "GTCTATAGGATCCCATCCAACACACGTGTTAAAATGGTCTTGATTCGCTTGACGCTGCTG", "binding signal": "8.42 log fluorescence intensity"}
{"sequence": "CGGAAGTGTCGTAAACGTCGTATATCCGGTTCTTCTGTCTTGATTCGCTTGACGCTGCTG", "binding signal": "11.8 log fluorescence intensity"}
{"sequence": "GTGTATAGGGTCCCATCCAACACACGTGTTAAAATGGTCTTGATTCGCTTGACGCTGCTG", "binding signal": "8.3 log fluorescence intensity"}
{"sequence": "TCCTGCTACCAGCTCCACCCACTTCAGGCCTTGTAGGTCTTGATTCGCTTGACGCTGCTG", "binding signal": "8.42 log fluorescence intensity"}
{"sequence": "CGGAAGTGTCGTAAACGTCGGAGATCCGGTTCTTCTGTCTTGATTCGCTTGACGCTGCTG", "binding signal": "8.83 log fluorescence intensity"}
{"sequence": "GCTGCTGCGGTGCATACCCCCCCGGATGTGACCCCGGTCTTGATTCGCTTGACGCTGCTG", "binding signal": "8.71 log fluorescence intensity"}
